Reference: publication PMC4336329 (PLoS ONE, 2015)
The whole screen tested about 310,000 compounds, of which about 14,000 (4.5%) showed an effect of 50% or more. The effect is printed as a negative number. What follows is part of a selection rich in strong results, with near analogues and random picks from the rest.

The compounds below were run against human ether-à-go-go-related gene (hERG) potassium channel (human, UniProt Q12809) (assay: primary screen, population patch clamp on CHO cells stably expressing hERG; higher = less effect of the substance).
Chain of human ether-à-go-go-related gene (hERG) potassium channel (Q12809 whole entry, looked up): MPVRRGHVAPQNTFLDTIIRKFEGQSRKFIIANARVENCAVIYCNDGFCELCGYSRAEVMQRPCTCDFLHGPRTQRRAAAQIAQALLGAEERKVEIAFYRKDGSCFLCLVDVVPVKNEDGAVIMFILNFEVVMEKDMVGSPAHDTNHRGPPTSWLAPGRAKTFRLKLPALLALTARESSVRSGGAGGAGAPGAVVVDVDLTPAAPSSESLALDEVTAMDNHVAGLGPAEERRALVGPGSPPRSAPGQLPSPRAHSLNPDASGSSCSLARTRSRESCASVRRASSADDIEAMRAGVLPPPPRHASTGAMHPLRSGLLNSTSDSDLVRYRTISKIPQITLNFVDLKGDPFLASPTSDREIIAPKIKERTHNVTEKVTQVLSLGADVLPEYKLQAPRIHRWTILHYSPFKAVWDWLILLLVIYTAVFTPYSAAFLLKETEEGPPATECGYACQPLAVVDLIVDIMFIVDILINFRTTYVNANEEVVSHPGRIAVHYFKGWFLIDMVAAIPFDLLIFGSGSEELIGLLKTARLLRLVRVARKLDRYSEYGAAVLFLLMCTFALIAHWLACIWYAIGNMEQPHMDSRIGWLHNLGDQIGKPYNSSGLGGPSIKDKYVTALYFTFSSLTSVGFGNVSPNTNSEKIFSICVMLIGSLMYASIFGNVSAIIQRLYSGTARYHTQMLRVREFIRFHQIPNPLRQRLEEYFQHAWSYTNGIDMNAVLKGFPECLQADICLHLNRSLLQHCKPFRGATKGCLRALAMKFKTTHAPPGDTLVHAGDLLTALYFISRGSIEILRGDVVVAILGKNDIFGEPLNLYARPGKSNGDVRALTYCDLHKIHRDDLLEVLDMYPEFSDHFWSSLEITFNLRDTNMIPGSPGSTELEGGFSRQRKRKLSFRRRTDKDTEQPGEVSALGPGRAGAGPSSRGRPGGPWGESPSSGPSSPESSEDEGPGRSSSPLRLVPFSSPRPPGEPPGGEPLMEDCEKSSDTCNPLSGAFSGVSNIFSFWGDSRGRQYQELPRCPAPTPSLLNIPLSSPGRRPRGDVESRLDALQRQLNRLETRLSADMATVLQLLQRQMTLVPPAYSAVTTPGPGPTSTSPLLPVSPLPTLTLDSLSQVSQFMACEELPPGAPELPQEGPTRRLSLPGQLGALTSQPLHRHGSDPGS
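Also: peak tail current of the secondary pulse compared with the same well before compound.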

SMILES | hERG current change (%, negative = inhibition) at 10uM [%]
C(=N\N(Cc1ccccc1)c1ccccc1)/c1ccco1 | -11.5
CCOC(=O)C1CCCN(C(=O)COc2ccccc2O)C1 (stereo not shown) | -1.94
Cc1ccc(Cn2c(C(CO)Nc3nc(-c4ccc(Cl)c([N+](=O)[O-])c4)cs3)nc3ccccc32)cc1 (stereo not shown) | 7.56
CCCCn1c(=O)[nH]c(=O)c2c1nc(-c1ccc(C(F)(F)F)cc1)n2C | 3.8
c1ccc2[nH]c(SCc3cscn3)nc2c1 | 2.76
O=C(O)c1cc2c(ccc3ccccc32)o1 | 4.33
CN(C)CCCN(Cc1ccccc1)C(=S)Nc1ccc(SC(F)F)cc1 | -75.1
CN(Cc1ccccc1NS(=O)(=O)c1ccc2ccccc2c1)C1CCCCC1.Cl | 7.73
Cc1cc(NC(=O)CSc2ccc3nnc(-c4cccc(F)c4)n3n2)no1 | -14.3
Cc1ccc2c(c1)sc(-c1ccc(N(C)C)cc1)[n+]2C.[I-] | -60
COc1cccc2c1[C@@H]1CN(CCCCn3c(=O)[nH]c4c(sc5ncc(-c6ccccc6)nc54)c3=O)C[C@@H]1CO2.Cl | -67.6
Cc1cc(C)cc(NC(=S)N(C)C)c1 | -5.83
CC1CCN(C(=O)CSc2ccc(-c3ccccc3)nn2)CC1 | -11.8
Cl.O=C(CN1CCOCC1)c1ccc(Br)cc1 | 18
S=C(Nc1ccc(Br)cc1)N1CCN(C2CCCCC2)CC1 | -17.3
CCCCCC(=O)Nc1ccc(N2CCN(C(=O)c3ccccc3)CC2)cc1 | -62.8
COc1cccc(NC(=S)N(CCCN2CCCC(C)C2)Cc2cccs2)c1 (stereo not shown) | -67.4
[Br-].c1ccc(-c2cn(-c3ccccc3)c3[n+]2CCS3)cc1 | -5.74
COc1ccccc1C(=O)O/N=C(/c1ccncc1)c1ccc([N+](=O)[O-])cc1 | -67.9
CCc1ccc(C(C(=O)NC2CCCC2)N(C(=O)/C=C/C(=O)Nc2cc(C)on2)c2ccccc2C)cc1 (stereo not shown) | 9.58
COc1cccc(-c2nn(-c3ccccc3)cc2CN2CCCO2)c1 | -5.81
CSc1ccc(C(=O)C2CCCN(Cc3cc4ccccc4[nH]3)C2)cc1 (stereo not shown) | -48.8
Cc1ccc(OCC(=O)NC(C)c2ccc(Cl)c(Cl)c2)c([N+](=O)[O-])n1 (stereo not shown) | -21.4
CC(O)CC(C(=O)NNc1ccccc1)C(=O)NNc1ccccc1 (stereo not shown) | 21
O=c1c2ccccc2oc2ccc(-c3ccc4[nH]ccc4c3)cc12 | -2.53
Cc1ccc(Oc2ccc(/C=N/O)cn2)cc1 | -1.45
Cc1nonc1NC(=O)OC1CCCCC1 | 1.97
Cc1ccc(C(=O)NCC(=O)O)s1 | 23.8

SMILES | hERG current change (%, negative = inhibition) at 10uM [%]
Cc1ccc(C(=O)N2CCN(c3ccc([N+](=O)[O-])c(N4CCOCC4)c3)CC2)cc1 | -60
CC[N+](CC)(CC(=O)Nc1c(C)cccc1C)Cc1ccccc1.O=C([O-])c1ccccc1 | 14.7
O=C(CN1CCN(c2cccc(Cl)c2)CC1)NCc1ccccc1 | -15.5
OCCN1CCN(c2ncnc3c2c(-c2ccccc2)cn3-c2ccc(Br)cc2)CC1 | -15.2
O=C1CCC([N+](=O)[O-])C(c2ccc(-c3ccccc3)cc2)N1 (stereo not shown) | -11.3
Cc1cccc(N(Cc2cc3ccccc3[nH]c2=O)C(=O)c2ccco2)c1C | 4.51
CCn1cc(CN2CCC(n3nccc3NC(=O)c3ccccc3C)CC2)cn1 | -58.2
CCCCN(C(=O)c1ccc2c(c1)OCCO2)c1c(N)n(CC(C)C)c(=O)[nH]c1=O | -11.7
O=C(N/C(=C/c1cccs1)C(=O)N1CCCCCC1)c1ccccc1 | -21
Cc1onc(-c2ccccc2)c1C(=O)N1CCN(S(=O)(=O)c2ccccc2Br)CC1 | -1.99
CCOc1ccccc1N1CCN(C(=O)c2ccncc2)CC1 | -8.78
Cn1c(=O)c2c(nc(CN3CCN(C(=O)c4ccco4)CC3)n2Cc2cccc(Cl)c2)n(C)c1=O | -60.1
CCOC(=O)c1c(NC(=S)NCc2ccccc2)sc2c1CCN(C(=O)OCC)C2 | 32.8
CCCn1cc([C@@H]2C[C@H]3CN(Cc4cccc(Cl)c4)C(=O)[C@]34CCCN24)c(C)n1 | -67.3
CN(C)c1cccc(C(=O)NCCCSc2ccccc2)c1 | 4.72
O=C(CN(Cc1ccccc1Cl)C(=O)c1csnn1)NCc1ccccc1 | -24
CCOC(NC(=O)c1ccccc1)C(NC(=O)c1ccccc1)OCC (stereo not shown) | -0.069
CCOC(=O)N1CCN(Cc2nc(-c3ccc(OC)cc3)no2)CC1 | -4.74
Cc1ccc(SCC(=O)Nc2ccc(N3CCN(c4ccccc4)CC3)c(F)c2)cc1 | 10.3
Cc1cccc(OCC(=O)Nc2ccc(NC(=O)c3ccco3)c(C)c2)c1 | -15.3
Oc1cccc(Nc2nc(-c3ccccc3)nc3ccccc23)c1 | 9.56
O=C(c1ccco1)N1CCN(C(=O)c2cc(-c3ccc(F)cc3)no2)CC1 | -65.1
CCOC(=O)c1c(NCc2ccccc2)n[nH]c1C | 5
CN(C)c1ccc(-n2cccc2/C=C/[N+](=O)[O-])cc1 | 20.2
COC(=O)CCSCC(=O)Nc1cc(C)on1 | -14.4
CCN(CC(=O)NCc1ccc(Cl)cc1)C(=O)c1ccc2cc(OC)ccc2c1 | 3.72
CCC(=O)Oc1ccc(-c2cnc3ccccc3n2)cc1 | 13.5
